Measurements as given in PubChem BioAssay.
Active and inactive are the calls of the source.

What was measured:
[1] = binders of probe aFSTL3 on microarray, primary screen, stem cell growth factor project, biochemical, small-molecule microarray, fluorescence 635/667 (AID 1064); details: higher = more signal;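 also: measures binding of the biotinylated anti-FSTL3 antibody to printed compounds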
[2] = binders from COS7 lysate, DM2A8 probe, primary screen, torsin A project, cell lysate, small-molecule microarray, fluorescence 635/667 (AID 1065); details: higher = more signal, COS7 lysate expressing mutant human TOR1A
[3] = binders of probe aFGF2 on microarray, primary screen, stem cell growth factor project, biochemical, small-molecule microarray, fluorescence 635/667 (AID 1067); details: higher = more signal;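 also: measures binding of biotinylated aFGF2 protein to printed compounds on slides; z-score merges feature fluorescence and signal-to-noise across triplicate slides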
[4] = binders of probe aFGF10 on microarray, primary screen, stem cell growth factor project, biochemical, small-molecule microarray, fluorescence 635/667 (AID 1071); details: higher = more signal;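 also: score merges 667 nm spot intensity and signal to noise from triplicate slides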
[5] = molecular target: Neurogenic locus notch homolog protein 2 (Homo sapiens) (UniProt Q04721); experiment: Notch2 binders on small-molecule microarrays, primary screen, biochemical, small-molecule microarray, 635 nm fluorescence, stem cell growth factors (AID 1073); details: Notch2 binding, higher = more signal
[6] = molecular target: Pro-neuregulin-1, membrane-bound isoform (Homo sapiens) (UniProt Q02297); experiment: NRG1 binders on small-molecule microarrays, primary screen, psychiatric disease protein project, biochemical, small-molecule microarray, fluorescence 635/667 (AID 1075); details: NRG1 binding, 635 nm fluorescence, higher = more signal;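 also: score combines 667 nm spot fluorescence with signal to noise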
Pro-neuregulin-1, membrane-bound isoform (Homo sapiens), sequence (Q02297 whole entry, looked up, the tested form may be a part, canonical isoform): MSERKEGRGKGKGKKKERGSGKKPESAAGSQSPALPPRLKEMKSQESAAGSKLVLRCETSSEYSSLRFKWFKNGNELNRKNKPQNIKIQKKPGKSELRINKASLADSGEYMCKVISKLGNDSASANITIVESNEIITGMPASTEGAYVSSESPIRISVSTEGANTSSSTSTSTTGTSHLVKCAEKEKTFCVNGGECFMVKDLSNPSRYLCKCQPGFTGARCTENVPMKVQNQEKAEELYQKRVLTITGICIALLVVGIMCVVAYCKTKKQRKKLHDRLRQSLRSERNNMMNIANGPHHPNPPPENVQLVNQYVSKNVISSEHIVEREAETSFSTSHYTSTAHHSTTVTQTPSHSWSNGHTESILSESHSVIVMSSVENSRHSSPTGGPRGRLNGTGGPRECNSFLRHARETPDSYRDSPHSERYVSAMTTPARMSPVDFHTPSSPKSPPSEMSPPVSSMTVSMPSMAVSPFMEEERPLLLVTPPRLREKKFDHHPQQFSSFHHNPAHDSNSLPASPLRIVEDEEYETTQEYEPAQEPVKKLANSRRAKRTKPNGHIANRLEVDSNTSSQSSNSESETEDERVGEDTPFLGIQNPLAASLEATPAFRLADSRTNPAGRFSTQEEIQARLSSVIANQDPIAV

[7] = system: Neuregulin-1 EGF-like domain; experiment: binders of neuregulin-1 EGF-like domain, primary screen, biochemical, small-molecule microarray, 635 nm fluorescence (AID 1081); details: small-molecule microarray binding, higher = more signal;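 also: binding of the protein to compounds printed on small-molecule microarray slides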
[8] = FRG1 promoter luciferase signal modulators, primary screen, FRG1 inhibition for FSHD, cell-based, C2C12 myotubes, firefly/Renilla luciferase, luminescence (AID 1084); details: higher = more signal, called active from +8 up or from −8 down
[9] = binders of probe aFST on microarray, primary screen, stem cell growth factor project, biochemical, small-molecule microarray, fluorescence 635/667 (AID 1086); details: higher = more signal;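 also: score merges 667 nm fluorescence with signal-to-noise of each printed compound spot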
[10] = binders of probe aHhip on microarray, primary screen, stem cell growth factor project, biochemical, small-molecule microarray, fluorescence 635/667 (AID 1087); details: higher = more signal;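 also: score merges spot fluorescence at 667nm with spot signal to noise ratio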
[11] = system: PRMT1 (protein arginine N-methyltransferase 1); experiment: PRMT1 binders on small-molecule microarrays, primary screen, biochemical, small-molecule microarray, 635 nm fluorescence (AID 1088); details: small-molecule microarray binding, higher = more signal;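 also: binding of Prmt1 protein to compounds spotted on small-molecule microarray slides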
[12] = yeast growth modulation, basal conditions, primary screen, YJM789 clinical isolate, OD600, 24 h (AID 1089);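 also: growth of clinical yeast isolate S. cerevisiae YJM 789 seeded 1000 cells per well; test concentration not given here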; details: S. cerevisiae YJM789 growth, higher = more signal, called active from +8 up or from −8 down
[13] = fission yeast growth modulation, primary screen, strain 972, OD600, 24 h, no modulator (AID 1090);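 also: basal condition with compound alone and no growth modifier present; test concentration not given here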; details: S. pombe 972 growth, higher = more signal, called active from +8 up or from −8 down
[14] = S. cerevisiae growth modulation with rapamycin, primary screen, strain BY4716, OD600, 96 h (AID 1091); details: higher = more signal, called active from +8 up or from −8 down; also: test concentration not given here
[15] = molecular target: Torsin-1A-interacting protein 2 (Homo sapiens) (UniProt Q8NFQ8); experiment: LULL1 binders on small-molecule microarray, primary screen, cell lysate, human LULL1 lysate, 635/667 nm fluorescence (AID 1092); details: hLULL1 lysate binding, 635 nm fluorescence, higher = more signal;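 also: probe is lysate of COS7 cells overexpressing human LULL1; score merges per-feature 667 nm fluorescence with signal-to-noise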
Torsin-1A-interacting protein 2 (Homo sapiens), sequence (Q8NFQ8 whole entry, looked up): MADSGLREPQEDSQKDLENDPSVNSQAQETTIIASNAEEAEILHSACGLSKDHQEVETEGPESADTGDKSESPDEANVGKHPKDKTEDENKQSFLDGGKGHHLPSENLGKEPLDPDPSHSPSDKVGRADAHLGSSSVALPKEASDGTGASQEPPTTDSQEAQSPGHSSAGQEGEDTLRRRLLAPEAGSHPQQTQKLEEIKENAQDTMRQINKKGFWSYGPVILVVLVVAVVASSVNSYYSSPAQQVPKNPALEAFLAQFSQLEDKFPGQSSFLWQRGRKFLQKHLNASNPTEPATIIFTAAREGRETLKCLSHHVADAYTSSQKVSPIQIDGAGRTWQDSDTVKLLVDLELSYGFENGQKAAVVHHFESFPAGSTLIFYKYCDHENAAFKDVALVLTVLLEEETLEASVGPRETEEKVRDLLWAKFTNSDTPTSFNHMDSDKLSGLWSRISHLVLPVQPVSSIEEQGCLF

[16] = E. coli growth modulation, two-sided OD650, primary screen, E. coli filamentation project, strain DRC41, 24 h (AID 1093); details: OD650, 24 h, higher = more signal, called active from +8 up or from −8 down;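 also: MC1000 strain lacking acrAB efflux and sulA so SOS filamentation is blocked; test concentration not given here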
[17] = small-molecule microarray binders of probe aLefty2, primary screen, biochemical, biotinylated probe, 635/667 nm fluorescence (AID 1094); details: higher = more signal;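 also: score merges spot fluorescence near 667 nm with spot signal-to-noise ratio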
[18] = system: Noggin (protein binding on small-molecule microarray); experiment: Noggin binders on small-molecule microarray, primary screen, biochemical, 635/667 nm fluorescence (AID 1095); details: 635 nm fluorescence, higher = more signal;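 also: score merges 667 nm feature fluorescence with signal to noise over triplicate slides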
[19] = molecular target: Neurogenic locus notch homolog protein 3 (Homo sapiens) (UniProt Q9UM47); experiment: NOTCH3 binders on small-molecule microarray, primary screen, biochemical, 635/667 nm fluorescence (AID 1096); details: NOTCH3 binding, 635 nm fluorescence, higher = more signal
Neurogenic locus notch homolog protein 3 (Homo sapiens), sequence (Q9UM47 whole entry, looked up): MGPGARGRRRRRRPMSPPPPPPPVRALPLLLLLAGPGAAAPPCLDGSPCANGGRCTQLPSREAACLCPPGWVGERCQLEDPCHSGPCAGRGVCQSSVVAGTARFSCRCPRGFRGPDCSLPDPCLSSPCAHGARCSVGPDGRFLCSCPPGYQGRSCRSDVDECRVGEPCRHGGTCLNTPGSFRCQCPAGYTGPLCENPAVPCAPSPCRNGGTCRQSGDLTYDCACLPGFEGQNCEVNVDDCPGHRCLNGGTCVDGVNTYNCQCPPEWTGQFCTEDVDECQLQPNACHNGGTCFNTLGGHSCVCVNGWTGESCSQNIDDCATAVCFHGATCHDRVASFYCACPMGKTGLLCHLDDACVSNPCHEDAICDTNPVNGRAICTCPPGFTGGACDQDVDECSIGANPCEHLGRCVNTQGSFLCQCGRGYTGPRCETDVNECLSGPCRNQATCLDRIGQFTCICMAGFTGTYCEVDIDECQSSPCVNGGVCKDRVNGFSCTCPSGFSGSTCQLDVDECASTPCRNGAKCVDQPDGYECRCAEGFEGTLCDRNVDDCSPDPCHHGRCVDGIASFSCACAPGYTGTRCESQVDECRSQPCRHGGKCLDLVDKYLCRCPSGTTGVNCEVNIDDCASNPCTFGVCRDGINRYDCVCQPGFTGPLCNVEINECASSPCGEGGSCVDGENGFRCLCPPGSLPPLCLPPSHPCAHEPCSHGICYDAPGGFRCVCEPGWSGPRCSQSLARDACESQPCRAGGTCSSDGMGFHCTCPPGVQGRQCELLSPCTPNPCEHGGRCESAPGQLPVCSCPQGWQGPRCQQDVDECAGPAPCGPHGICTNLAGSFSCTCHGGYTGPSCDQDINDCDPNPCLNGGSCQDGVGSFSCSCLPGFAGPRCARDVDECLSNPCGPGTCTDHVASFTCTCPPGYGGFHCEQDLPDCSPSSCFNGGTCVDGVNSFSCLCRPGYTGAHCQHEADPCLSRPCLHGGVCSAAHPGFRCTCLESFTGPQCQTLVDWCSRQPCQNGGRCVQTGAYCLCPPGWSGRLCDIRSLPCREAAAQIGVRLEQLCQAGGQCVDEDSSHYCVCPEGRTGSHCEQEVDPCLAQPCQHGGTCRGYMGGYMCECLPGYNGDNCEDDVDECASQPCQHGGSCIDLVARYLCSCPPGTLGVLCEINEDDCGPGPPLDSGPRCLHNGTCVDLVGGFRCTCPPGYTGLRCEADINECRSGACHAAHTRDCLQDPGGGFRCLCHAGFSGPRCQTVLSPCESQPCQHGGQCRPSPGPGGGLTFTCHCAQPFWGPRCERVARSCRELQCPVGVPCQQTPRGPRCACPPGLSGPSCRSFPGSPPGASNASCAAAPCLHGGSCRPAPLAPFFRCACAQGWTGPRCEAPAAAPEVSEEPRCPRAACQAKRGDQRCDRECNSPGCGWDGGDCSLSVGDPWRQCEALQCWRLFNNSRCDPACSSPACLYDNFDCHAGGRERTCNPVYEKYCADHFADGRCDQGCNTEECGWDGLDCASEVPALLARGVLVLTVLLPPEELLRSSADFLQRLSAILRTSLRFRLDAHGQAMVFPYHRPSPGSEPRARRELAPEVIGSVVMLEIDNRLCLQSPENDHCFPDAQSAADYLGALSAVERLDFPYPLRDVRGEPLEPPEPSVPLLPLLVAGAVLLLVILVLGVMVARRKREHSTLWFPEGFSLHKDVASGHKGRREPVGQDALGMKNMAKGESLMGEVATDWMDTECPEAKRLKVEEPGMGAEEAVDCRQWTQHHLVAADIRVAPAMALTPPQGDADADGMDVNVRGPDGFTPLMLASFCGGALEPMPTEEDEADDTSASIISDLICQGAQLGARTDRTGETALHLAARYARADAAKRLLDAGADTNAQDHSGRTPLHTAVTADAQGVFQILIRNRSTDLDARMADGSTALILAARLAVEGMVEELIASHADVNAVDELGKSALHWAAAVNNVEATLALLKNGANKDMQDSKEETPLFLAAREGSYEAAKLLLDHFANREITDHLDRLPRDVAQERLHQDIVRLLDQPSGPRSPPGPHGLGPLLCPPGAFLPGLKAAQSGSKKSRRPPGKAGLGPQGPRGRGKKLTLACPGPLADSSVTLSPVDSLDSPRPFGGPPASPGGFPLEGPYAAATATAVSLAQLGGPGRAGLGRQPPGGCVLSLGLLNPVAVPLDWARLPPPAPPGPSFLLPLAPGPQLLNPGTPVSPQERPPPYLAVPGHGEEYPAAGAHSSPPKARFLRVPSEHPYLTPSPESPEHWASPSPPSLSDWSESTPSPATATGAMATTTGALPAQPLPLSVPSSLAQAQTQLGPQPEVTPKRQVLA

[20] = small-molecule microarray binders of probe aEGFR, primary screen, biochemical, biotinylated probe, 635/667 nm fluorescence (AID 1097); details: higher = more signal;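 also: probe is a biotinylated anti-EGFR antibody binding compounds printed on slides; score combines fluorescence near 667 nm and signal to noise of each spot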

Row | SMILES | composite z-score [1] | composite z-score [2] | composite z-score [3] | composite z-score [4] | composite z-score [5] | composite z-score [6] | composite z-score [7] | z-score [8] | composite z-score [9] | composite z-score [10] | composite z-score [11] | z-score [12] | z-score [13] | z-score [14] | composite z-score [15] | z-score [16] | composite z-score [17] | composite z-score [18] | composite z-score [19] | composite z-score [20]
1 | CCN1C(=O)[C@H]2[C@H]3[C@H](O)[C@H](O)CC(=NOCc4ccccc4)[C@H]3CC[C@H]2C1=O | -0.5 | 0.391 | -0.116 | 0.611 | 0.262 | -0.0759 | -0.0363 | 0.273 (inactive) | 0.214 | -0.226 | -0.204 | -0.896 (inactive) | -0.337 (inactive) | -0.262 (inactive) | 0.21 | 0.632 (inactive) | -0.386 | 0.863 | 0.469 | -0.0953
2 | C[C@@H]1C=CCC(=O)OC[C@H](C)C(=O)N[C@@H](C)C(=O)OC1 | -0.329 | 0.907 | -0.162 | 0.0108 | 0.0057 | -0.313 | -0.0497 | -0.98 (inactive) | 0.258 | -0.069 | 0.552 | 0.664 (inactive) | 0.406 (inactive) | -0.113 (inactive) | -0.412 | 0.715 (inactive) | -0.293 | 0.828 | 0.254 | 0.0886
3 | CC1CC/C=C\[C@H]2OC34C=CCN(C(C)C)C(=O)[C@H]3N(CCCO)C(=O)[C@@H]4C2C(=O)O1 (stereo not given in full) | 0.456 | 1.1 | -0.175 | 0.245 | -0.673 | 1.19 | 0.866 | -0.345 (inactive) | -0.5 | 0.214 | 1.04 | -1.36 (inactive) | -1.14 (inactive) | -0.24 (inactive) | 1.29 | 1.14 (inactive) | 0.131 | -1.42 | -0.344 | -0.214
4 | COCCOC(=O)N1C(=O)[C@@]2(c3cc(C#Cc4ccc(OC)cc4)ccc31)[C@H](C(=O)N1CCN(c3ncccn3)CC1)[C@H]1C(=O)O[C@H](c3ccccc3)[C@H](c3ccccc3)N1[C@@H]2c1ccc(OCCO)cc1 | 0.367 | -0.473 | -0.006 | 0.3 | 1.35 | 0.458 | 0.703 | 0.726 (inactive) | 0.383 | 0.28 | 1.55 | 2.04 (inactive) | 1.46 (inactive) | 5.06 (inactive) | 2.12 | -0.371 (inactive) | 0.192 | 0.918 | 1.11 | 0.232
5 | CCc1cc2c(nc1CC)CCN(CCC(C)=NOC[C@@H](O)COCc1ccco1)C2 | 0.394 | 2.81 | -0.105 | 0.0103 | 0.95 | -0.38 | 1.36 | 1.16 (inactive) | 2.06 | 0.382 | 1.54 | -0.907 (inactive) | -0.871 (inactive) | -0.935 (inactive) | -1.51 | 0.903 (inactive) | 0.469 | 1.68 | 1.05 | 0.441
6 | COCCCNC(=O)[C@@]1(C)c2ccccc2C(=O)N(Cc2ccc(OC(F)(F)F)cc2)[C@H]1c1ccc(CO)cc1 | 0.729 | -0.255 | -0.116 | -0.0476 | -0.505 | 0.785 | 1.45 | -2.6 (inactive) | 0.153 | 0.213 | 0.289 | -0.0965 (inactive) | 0.203 (inactive) | -0.35 (inactive) | -0.0493 | 0.93 (inactive) | 0.134 | -0.598 | -0.519 | 0.146
7 | COCCOC(=O)N1C(=O)[C@@]2(c3cc(C#CCNC(N)=O)ccc31)[C@H](c1ccc(O)cc1)N1[C@H](c3ccccc3)[C@H](c3ccccc3)OC(=O)[C@H]1[C@@H]2C(=O)N1CCCCCCC1 | 0.282 | 0.384 | -0.0022 | 0.646 | 1.1 | 0.523 | 1.07 | -0.199 (inactive) | 1.2 | -0.0491 | 1.55 | 1.2 (inactive) | 0.159 (inactive) | 1.27 (inactive) | 0.859 | 0.576 (inactive) | 0.354 | 1.28 | 1.08 | 0.0396
8 | COC(=O)C1(C)C=C2C(=C(c3ccccc3)C(=O)C2C)CN1 (stereo not given) | 0.84 | 0.0679 | -0.0535 | -0.18 | -0.167 | 1.96 | 0.691 | 2.35 (inactive) | 0.313 | 0.23 | -0.722 | -0.269 (inactive) | 0.14 (inactive) | 0.654 (inactive) | 0.517 | -0.269 (inactive) | 0.498 | -1.44 | -0.904 | 0.0003
9 | COC(=O)CC=C[C@@H](C)[C@@H](C=NO[C@H](C)c1cn([C@@H]2COC[C@H]2O)nn1)OC | -0.276 | 0.563 | -0.0914 | 0.37 | 0.268 | -0.482 | 0.951 | -0.954 (inactive) | 0.0889 | 0.0024 | 1.35 | 0.212 (inactive) | 0.189 (inactive) | -0.266 (inactive) | 0.965 | 0.135 (inactive) | -0.156 | 0.359 | 0.484 | 0.0009
